Of roughly 8,800 targets only a part is listed; those with a hit were picked by preference. About 0.5% of all pairs of compound and target were hits. Values without a mark were called inactive.

Chain of UniProt Q8IWY9 (Q8IWY9 whole entry, looked up): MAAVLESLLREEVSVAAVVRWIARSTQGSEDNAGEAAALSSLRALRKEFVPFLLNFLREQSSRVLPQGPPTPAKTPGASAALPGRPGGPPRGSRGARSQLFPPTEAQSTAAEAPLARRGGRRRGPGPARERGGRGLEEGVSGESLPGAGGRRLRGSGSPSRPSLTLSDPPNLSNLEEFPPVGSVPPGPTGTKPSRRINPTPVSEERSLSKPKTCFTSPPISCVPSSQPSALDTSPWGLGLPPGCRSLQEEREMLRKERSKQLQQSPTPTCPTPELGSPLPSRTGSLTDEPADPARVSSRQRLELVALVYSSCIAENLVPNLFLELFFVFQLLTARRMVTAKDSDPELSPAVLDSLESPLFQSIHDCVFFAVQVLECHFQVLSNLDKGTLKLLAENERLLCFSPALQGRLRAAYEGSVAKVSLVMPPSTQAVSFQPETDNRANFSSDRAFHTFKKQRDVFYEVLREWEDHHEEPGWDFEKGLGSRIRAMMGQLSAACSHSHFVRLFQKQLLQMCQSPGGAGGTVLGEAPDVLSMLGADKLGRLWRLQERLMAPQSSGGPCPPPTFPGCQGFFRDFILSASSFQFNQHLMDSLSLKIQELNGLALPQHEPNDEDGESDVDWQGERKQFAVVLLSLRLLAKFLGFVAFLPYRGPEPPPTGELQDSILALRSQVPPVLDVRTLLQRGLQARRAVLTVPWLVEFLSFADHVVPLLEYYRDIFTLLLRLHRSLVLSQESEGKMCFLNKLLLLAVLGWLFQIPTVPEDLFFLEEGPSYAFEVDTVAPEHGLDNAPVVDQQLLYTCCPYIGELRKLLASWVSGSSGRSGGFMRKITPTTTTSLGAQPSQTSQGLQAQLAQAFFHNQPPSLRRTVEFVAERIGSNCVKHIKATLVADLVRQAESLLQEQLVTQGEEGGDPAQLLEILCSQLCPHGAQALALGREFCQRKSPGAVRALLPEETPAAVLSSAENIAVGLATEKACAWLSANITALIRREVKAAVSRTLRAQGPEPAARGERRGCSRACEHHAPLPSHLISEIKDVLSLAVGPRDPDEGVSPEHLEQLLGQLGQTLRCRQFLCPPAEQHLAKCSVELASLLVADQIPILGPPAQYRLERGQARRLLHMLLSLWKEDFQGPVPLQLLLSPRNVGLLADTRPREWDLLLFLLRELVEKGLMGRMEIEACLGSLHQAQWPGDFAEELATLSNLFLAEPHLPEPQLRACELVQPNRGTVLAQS
Chain of UniProt Q86WA6 (Q86WA6 whole entry, looked up): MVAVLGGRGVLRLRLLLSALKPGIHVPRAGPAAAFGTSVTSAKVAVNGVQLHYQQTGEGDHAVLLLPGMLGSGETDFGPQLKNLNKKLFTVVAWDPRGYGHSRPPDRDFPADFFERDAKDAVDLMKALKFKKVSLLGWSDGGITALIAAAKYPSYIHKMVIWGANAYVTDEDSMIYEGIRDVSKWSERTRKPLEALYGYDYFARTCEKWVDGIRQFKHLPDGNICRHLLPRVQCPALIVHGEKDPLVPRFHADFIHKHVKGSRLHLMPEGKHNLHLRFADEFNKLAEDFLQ
Chain of UniProt Q8TAP6 (Q8TAP6 whole entry, looked up): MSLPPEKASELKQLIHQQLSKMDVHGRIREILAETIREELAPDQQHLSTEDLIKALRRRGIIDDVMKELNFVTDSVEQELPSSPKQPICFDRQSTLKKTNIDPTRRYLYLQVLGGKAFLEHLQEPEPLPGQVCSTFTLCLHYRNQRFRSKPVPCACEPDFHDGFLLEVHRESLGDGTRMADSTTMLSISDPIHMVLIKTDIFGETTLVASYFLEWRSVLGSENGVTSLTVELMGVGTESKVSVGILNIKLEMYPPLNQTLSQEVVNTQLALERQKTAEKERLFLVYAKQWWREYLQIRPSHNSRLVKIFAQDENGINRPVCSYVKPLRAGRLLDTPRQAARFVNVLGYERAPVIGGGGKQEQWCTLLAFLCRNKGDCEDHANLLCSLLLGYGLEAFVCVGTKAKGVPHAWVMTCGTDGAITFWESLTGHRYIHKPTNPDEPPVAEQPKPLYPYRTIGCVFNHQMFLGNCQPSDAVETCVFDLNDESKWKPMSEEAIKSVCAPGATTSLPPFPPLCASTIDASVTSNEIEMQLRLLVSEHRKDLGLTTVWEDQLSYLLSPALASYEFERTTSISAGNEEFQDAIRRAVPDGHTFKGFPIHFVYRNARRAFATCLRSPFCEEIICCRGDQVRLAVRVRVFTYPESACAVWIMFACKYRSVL
Chain of UniProt Q13042 (Q13042 whole entry, looked up): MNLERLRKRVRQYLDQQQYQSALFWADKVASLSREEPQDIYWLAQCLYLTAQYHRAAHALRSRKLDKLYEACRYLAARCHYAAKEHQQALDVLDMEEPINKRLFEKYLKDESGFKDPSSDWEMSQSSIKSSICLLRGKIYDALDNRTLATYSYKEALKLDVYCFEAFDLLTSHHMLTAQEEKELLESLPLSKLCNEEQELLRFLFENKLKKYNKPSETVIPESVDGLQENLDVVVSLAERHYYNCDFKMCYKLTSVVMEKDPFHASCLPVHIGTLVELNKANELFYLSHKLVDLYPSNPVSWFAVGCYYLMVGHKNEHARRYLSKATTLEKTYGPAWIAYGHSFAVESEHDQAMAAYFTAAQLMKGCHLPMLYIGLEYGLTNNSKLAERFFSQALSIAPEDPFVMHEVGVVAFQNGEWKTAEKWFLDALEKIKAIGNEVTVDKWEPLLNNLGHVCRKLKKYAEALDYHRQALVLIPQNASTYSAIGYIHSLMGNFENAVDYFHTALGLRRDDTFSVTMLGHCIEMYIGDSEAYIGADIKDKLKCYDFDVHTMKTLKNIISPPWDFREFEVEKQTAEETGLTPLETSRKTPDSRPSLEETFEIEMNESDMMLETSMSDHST
Chain of UniProt O00311 (O00311 whole entry, looked up): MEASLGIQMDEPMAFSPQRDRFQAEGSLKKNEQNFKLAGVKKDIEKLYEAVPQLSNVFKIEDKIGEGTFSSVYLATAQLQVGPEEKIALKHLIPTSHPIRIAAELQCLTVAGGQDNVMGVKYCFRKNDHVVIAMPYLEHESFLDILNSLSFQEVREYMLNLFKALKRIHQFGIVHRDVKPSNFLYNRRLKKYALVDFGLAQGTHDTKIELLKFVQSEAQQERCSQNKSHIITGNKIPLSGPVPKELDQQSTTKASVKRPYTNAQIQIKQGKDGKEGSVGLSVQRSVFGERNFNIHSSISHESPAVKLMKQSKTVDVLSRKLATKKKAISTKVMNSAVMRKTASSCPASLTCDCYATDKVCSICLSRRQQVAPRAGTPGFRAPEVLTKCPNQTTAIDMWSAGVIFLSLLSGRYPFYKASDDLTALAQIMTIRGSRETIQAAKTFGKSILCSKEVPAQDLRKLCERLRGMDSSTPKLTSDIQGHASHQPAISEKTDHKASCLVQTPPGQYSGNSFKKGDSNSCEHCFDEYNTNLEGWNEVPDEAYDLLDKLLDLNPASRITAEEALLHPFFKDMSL
Chain of UniProt Q9H257 (Q9H257 whole entry, looked up): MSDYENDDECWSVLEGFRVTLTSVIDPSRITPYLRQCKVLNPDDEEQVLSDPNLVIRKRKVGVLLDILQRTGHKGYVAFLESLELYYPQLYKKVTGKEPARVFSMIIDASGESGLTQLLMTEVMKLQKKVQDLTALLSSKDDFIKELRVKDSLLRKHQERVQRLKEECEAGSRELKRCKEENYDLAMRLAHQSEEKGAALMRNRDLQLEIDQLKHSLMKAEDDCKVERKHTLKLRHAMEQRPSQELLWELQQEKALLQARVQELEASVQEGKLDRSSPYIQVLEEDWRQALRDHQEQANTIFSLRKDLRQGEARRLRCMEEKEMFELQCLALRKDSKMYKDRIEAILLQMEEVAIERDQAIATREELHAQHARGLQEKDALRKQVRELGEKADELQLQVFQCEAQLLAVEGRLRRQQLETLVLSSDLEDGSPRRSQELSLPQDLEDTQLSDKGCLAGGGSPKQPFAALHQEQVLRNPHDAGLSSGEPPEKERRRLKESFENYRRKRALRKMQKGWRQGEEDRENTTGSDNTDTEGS
Chain of UniProt Q8WXE1 (Q8WXE1 whole entry, looked up): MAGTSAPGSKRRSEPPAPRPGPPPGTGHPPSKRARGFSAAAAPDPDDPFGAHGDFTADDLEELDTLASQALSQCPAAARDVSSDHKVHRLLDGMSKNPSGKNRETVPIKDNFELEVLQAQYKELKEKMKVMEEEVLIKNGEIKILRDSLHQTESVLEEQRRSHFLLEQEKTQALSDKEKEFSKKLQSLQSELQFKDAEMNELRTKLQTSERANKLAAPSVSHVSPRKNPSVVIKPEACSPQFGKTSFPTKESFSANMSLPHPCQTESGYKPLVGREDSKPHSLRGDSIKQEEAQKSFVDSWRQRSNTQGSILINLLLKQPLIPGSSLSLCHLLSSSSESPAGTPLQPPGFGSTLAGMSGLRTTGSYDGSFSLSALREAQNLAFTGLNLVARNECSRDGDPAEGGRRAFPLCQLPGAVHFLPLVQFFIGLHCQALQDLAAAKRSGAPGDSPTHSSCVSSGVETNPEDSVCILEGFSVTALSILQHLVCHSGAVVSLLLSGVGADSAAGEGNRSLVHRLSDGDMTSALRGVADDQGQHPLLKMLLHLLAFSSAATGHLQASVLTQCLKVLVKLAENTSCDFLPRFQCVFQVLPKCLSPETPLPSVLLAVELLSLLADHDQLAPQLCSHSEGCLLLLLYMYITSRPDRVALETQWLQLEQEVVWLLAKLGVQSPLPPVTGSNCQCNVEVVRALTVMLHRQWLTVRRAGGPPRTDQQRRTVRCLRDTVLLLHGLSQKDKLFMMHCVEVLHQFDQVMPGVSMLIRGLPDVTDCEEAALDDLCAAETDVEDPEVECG
Chain of UniProt P22676 (P22676 whole entry, looked up): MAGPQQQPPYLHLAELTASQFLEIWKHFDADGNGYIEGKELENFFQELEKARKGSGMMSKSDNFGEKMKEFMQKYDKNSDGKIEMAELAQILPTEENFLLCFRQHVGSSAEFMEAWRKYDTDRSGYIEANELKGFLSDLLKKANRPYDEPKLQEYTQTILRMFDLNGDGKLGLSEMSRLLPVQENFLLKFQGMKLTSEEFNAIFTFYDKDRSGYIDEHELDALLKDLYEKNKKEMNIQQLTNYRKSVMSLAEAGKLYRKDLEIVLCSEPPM

Compound in one assay: CCCS(=O)(=O)Nc1ccc(F)c(C(=O)c2c[nH]c3ncc(-c4ccc(Cl)cc4)cc23)c1F [vemurafenib]
Description: log2 fold change, soluble protein after heating vs DMSO (PISA); higher = thermal stabilisation; K562 lysate, 10 uM; active = over 0.2 and 3.5 SD of the protein, either way, in both replicates (recomputed). The method, boiled down:
(§1)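 Following dounce homogenisation of K562 pellets in PBS pH 7.4 with 1 mM MgCl2, crude extract at 1 mg/mL protein was incubated for 30 min with 10 μM compound. Aliquots were then heated for 3 min over 48°C-58°C and pooled, NP-40 was added to 0.5% at 4°C, and soluble protein was recovered as the supernatant at 21,000xg for 90 min. Channel-sum-equalised TMTpro 16plex LC-MS/MS quantified this protein. Each value, from duplicates, is a log-two fold change in thermal stability relative to solvent controls.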
Consider CARD9 (UniProt Q9H257), for which the log2 fold change is 0.03.
Consider ATG13 isoform 2 (UniProt O75143), for which the log2 fold change was -0.05.
On to CCDC25 (UniProt Q86WR0), for which the log2 fold change is -0.033.
On the same count and under the same terms, in the case of CCPG1 isoform 5 (UniProt Q9ULG6) it was 0.082; in that of BRAF (UniProt P15056), 1.03 (active); in that of CALB2 (UniProt P22676), 0.064.
On the same count and under the same terms, as for CES2 isoform 4 (UniProt O00748), the figure is 0.03; as for CCDC47 (UniProt Q96A33), 0.011; as for CCNB2 (UniProt O95067), 0.04.
On the same count and under the same terms, as for ATP2B4 (UniProt P23634), the figure is 0.002.
On to CDKN1C (UniProt P49918), for which the log2 fold change was -0.275.
As for ATAD3B (UniProt Q5T9A4), the log2 fold change is -0.022.
On to CEP76 (UniProt Q8TAP6), for which the log2 fold change was -0.099.
As to CDK13 (UniProt Q14004), the log2 fold change was -0.124.
As to C2CD5 isoform 3 (UniProt Q86YS7), the log2 fold change was 0.068.
Still for that read-out and setting: in the case of CDAN1 (UniProt Q8IWY9) it was -0.047; in that of ATRIP (UniProt Q8WXE1), 0.174.
For CAMK2G isoform 8 (UniProt Q13555), the log2 fold change was 0.067.
Same read-out and setting: in the case of CDC16 (UniProt Q13042) it was -0.042; in that of CDC7 (UniProt O00311), 0.065.
With BNIP1 (UniProt Q12981), the log2 fold change was 0.024.
As for CAD (UniProt P27708), the log2 fold change was 0.005.
On the same count and under the same terms, as for CFDP1 (UniProt Q9UEE9), the figure is -0.02; as for C15orf41 (UniProt Q9Y2V0), 0.151.
For the target CDC123 (UniProt O75794), the log2 fold change is -0.052.
In the case of BMS1 (UniProt Q14692), the log2 fold change was -0.038.
For the target CCNA2 (UniProt P20248), the log2 fold change was -0.033.
Turning to ATE1 isoform 2 (UniProt O95260), the log2 fold change is 0.118.
Regarding BPHL (UniProt Q86WA6), the log2 fold change is -0.13.
The same measure, in the same setting: as for ATR (UniProt Q13535), the figure is 0.059.
BORCS5 (UniProt Q969J3): the log2 fold change is 0.044.
For CCNYL1 (UniProt Q8N7R7), the log2 fold change is -0.072.
The same measure, in the same setting: as for CBFA2T3 (UniProt O75081), the figure is -0.043; as for ATG7 (UniProt O95352), -0.031; as for CAMKK2 (UniProt Q96RR4), -0.07.
Turning to C19orf54 (UniProt Q5BKX5), the log2 fold change is 0.08.
Same read-out and setting: in the case of ATXN2 (UniProt Q99700) it was 0.007; in that of CASP3 (UniProt P42574), 0.002.
The same measure, in the same setting: as for CAMKK1 isoform 2 (UniProt Q8N5S9), the figure is -0.041.

Compound in another assay: CCCS(=O)(=O)Nc1ccc(F)c(C(=O)c2c[nH]c3ncc(Cl)cc23)c1F
The assay is described as above. The procedure, abridged:
as §1
Take CARD9 (UniProt Q9H257): the log2 fold change was 0.026.
The same measure, in the same setting: in the case of ATG13 isoform 2 (UniProt O75143) it was 0.042; in that of CCDC25 (UniProt Q86WR0), 0.008.
The same measure, in the same setting: in the case of CCPG1 isoform 5 (UniProt Q9ULG6) it was -0.038; in that of BRAF (UniProt P15056), 0.765 (active); in that of CALB2 (UniProt P22676), 0.046.
On the same count and under the same terms, as for CES2 isoform 4 (UniProt O00748), the figure is -0.024.
For the target CCDC47 (UniProt Q96A33), the log2 fold change is 0.032.
Still for that read-out and setting: as for CCNB2 (UniProt O95067), the figure is -0.008; as for ATP2B4 (UniProt P23634), -0.002; as for CDKN1C (UniProt P49918), -0.003.
Turning to ATAD3B (UniProt Q5T9A4), the log2 fold change is 0.016.
Still for that read-out and setting: as for CEP76 (UniProt Q8TAP6), the figure is -0.023; as for CDK13 (UniProt Q14004), -0.031; as for C2CD5 isoform 3 (UniProt Q86YS7), 0.022.
Regarding CDAN1 (UniProt Q8IWY9), the log2 fold change was 0.004.
As for ATRIP (UniProt Q8WXE1), the log2 fold change was 0.002.
In the case of CAMK2G isoform 8 (UniProt Q13555), the log2 fold change is -0.03.
In the case of CDC16 (UniProt Q13042), the log2 fold change was 0.001.
In the case of CDC7 (UniProt O00311), the log2 fold change was 0.073.
On the same count and under the same terms, in the case of BNIP1 (UniProt Q12981) it was 0; in that of CAD (UniProt P27708), 0.026.
CFDP1 (UniProt Q9UEE9): the log2 fold change is -0.008.
The same measure, in the same setting: in the case of C15orf41 (UniProt Q9Y2V0) it was 0.005; in that of CDC123 (UniProt O75794), 0.014; in that of BMS1 (UniProt Q14692), 0.023.
Still for that read-out and setting: as for CCNA2 (UniProt P20248), the figure is -0.004; as for ATE1 isoform 2 (UniProt O95260), -0.006; as for BPHL (UniProt Q86WA6), 0.013.
Same read-out and setting: as for ATR (UniProt Q13535), the figure is 0.013.
In the case of BORCS5 (UniProt Q969J3), the log2 fold change was 0.005.
On the same count and under the same terms, as for CCNYL1 (UniProt Q8N7R7), the figure is 0.003; as for CBFA2T3 (UniProt O75081), 0.018.
For the target ATG7 (UniProt O95352), the log2 fold change was 0.014.
Take CAMKK2 (UniProt Q96RR4): the log2 fold change is -0.026.
On the same count and under the same terms, as for C19orf54 (UniProt Q5BKX5), the figure is -0.028; as for ATXN2 (UniProt Q99700), -0.004; as for CASP3 (UniProt P42574), 0.015.
Same read-out and setting: in the case of CAMKK1 isoform 2 (UniProt Q8N5S9) it was -0.062.

These data come from the supplement of paper PMC10849652.
